According to PubChem BioAssay (EPA / NIEHS):
The source made the active and inactive calls. How the source made its calls: active means hit-call score of the fitted dose curve at least 0.9, where 1 is the maximum; inactive means score below 0.9.

Read-out: Tissue Factor, F3 (gene 2152)
Test: BSK_CASM3C_TissueFactor: BioMAP Diversity Plus: CASM3C Assay for Tissue Factor Biomarker Activity (AID 2283052);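 further: cell surface tissue factor protein level read by ELISA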
Settings: primary human coronary artery smooth muscle cells; actives raise or lower the signal

Row | Compound | outcome | AC50
1 | CCC(C)(CC)c1cc(NC(=O)c2c(OC)cccc2OC)on1 | inactive | –
2 | Nn1cnnc1 | inactive | –
3 | CCCCCCCCOC(=O)c1ccccc1C(=O)OCCCCCCCC | inactive | –
4 | Clc1ccc(Cl)cc1 | inactive | –
5 | Cc1ccccc1O | inactive | –
6 | Cc1cc(-c2ccc(N)c(C)c2)ccc1N | inactive | –
7 | CC#Cc1cc(C)nc(Nc2ccccc2)n1 | inactive | –
8 | CO/C=C(/C(=O)OC)c1ccccc1COc1cccc(C(F)(F)F)n1 | inactive | –
9 | ClC1=C(Cl)[C@]2(Cl)[C@@H]3[C@@H](Cl)[C@H]4O[C@H]4[C@@H]3C1(Cl)C2(Cl)Cl | inactive | –
10 | C=CC(=O)NCNC(=O)C=C | inactive | –
11 | CCCCCCCCCc1ccc(O)cc1 | – | 28.7 µM (active)
12 | N#Cc1ccc(N(CC(N)=O)CC(F)(F)F)cc1C(F)(F)F | inactive | –
13 | CCC(C)(c1ccc(O)cc1)c1ccc(O)cc1 | inactive | –
14 | O=C(N[C@H]1CN2CCC1CC2)c1cc2ccoc2cn1 | inactive | –
15 | ClC1=C(Cl)[C@]2(Cl)[C@@H]3[C@@H]4C[C@@H]([C@H]5O[C@@H]45)[C@@H]3[C@@]1(Cl)C2(Cl)Cl | inactive | –
16 | O=C(NC(=O)c1cc(F)c(F)cc1Cl)Nc1cc(F)ccc1N1CCC(C(=O)O)CC1 | inactive | –
17 | O=S(=O)(O)C(F)(F)C(F)(F)C(F)(F)C(F)(F)C(F)(F)C(F)(F)F | inactive | –

Row | Compound | outcome | AC50
18 | C1CC2OC2CC1C1CO1 (stereo not given) | inactive | –
19 | ClC1=C(Cl)[C@]2(Cl)[C@@H]3[C@H]4C[C@H]([C@@H]5O[C@H]45)[C@@H]3[C@@]1(Cl)C2(Cl)Cl | – | 7.07 µM (active)
20 | C[C@]12CCC(=O)C=C1CC[C@@H]1[C@@H]2CC[C@]2(C)C(=O)CC[C@@H]12 | inactive | –
21 | CCC(C)c1cc([N+](=O)[O-])cc([N+](=O)[O-])c1O (stereo not given) | inactive | –
22 | CCC(=O)O[C@H]1CC[C@H]2[C@@H]3CCC4=CC(=O)CC[C@]4(C)[C@H]3CC[C@]12C | inactive | –
23 | Clc1ccc(C(Cl)(Cl)Cl)cc1 | inactive | –
24 | Oc1ccc(Cl)cc1Cl | inactive | –
25 | C[C@]12CCC(=O)C=C1CC[C@@H]1[C@@H]2CC[C@@]2(C)[C@H]1CC[C@]2(C)O | inactive | –
26 | CC(C)C(=O)OCC(C)(C)C(OC(=O)C(C)C)C(C)C (stereo not given) | inactive | –
27 | O=NN(c1ccccc1)c1ccccc1 | inactive | –
28 | Oc1ccc(C(c2ccc(O)cc2)(C(F)(F)F)C(F)(F)F)cc1 | inactive | –
29 | CCCCCCOC(=O)c1ccccc1C(=O)OCCCCCC | inactive | –
30 | Sc1ccccc1 | inactive | –
31 | Clc1ccc(C(c2ccccc2Cl)C(Cl)(Cl)Cl)cc1 (stereo not given) | inactive | –
32 | c1cc2ccc3cccc4ccc(c1)c2c34 | inactive | –
33 | CCCN(CCC)N=O | inactive | –

Read-out: Interferon-gamma inducible Protein 10 (IP10), CXCL10 (gene 3627)
Test: BSK_hDFCGF_IP10: BioMAP Diversity Plus: hDFCGF Assay for Interferon-gamma inducible Protein 10 (IP10) Biomarker Activity (AID 2283053)
Settings: primary human foreskin fibroblasts; actives raise or lower the signal
Summary of the method: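 Chemical-treated human skin fibroblasts (primary) were sampled at 24 h for IP-10 by ELISA. Both increases and decreases relative to DMSO were scored.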

Row | Compound | outcome | AC50
34 | CCC(C)(CC)c1cc(NC(=O)c2c(OC)cccc2OC)on1 | inactive | –
35 | Nn1cnnc1 | inactive | –
36 | CCCCCCCCOC(=O)c1ccccc1C(=O)OCCCCCCCC | inactive | –
37 | Clc1ccc(Cl)cc1 | inactive | –
38 | Cc1ccccc1O | inactive | –
39 | Cc1cc(-c2ccc(N)c(C)c2)ccc1N | inactive | –
40 | CC#Cc1cc(C)nc(Nc2ccccc2)n1 | inactive | –
41 | CO/C=C(/C(=O)OC)c1ccccc1COc1cccc(C(F)(F)F)n1 | inactive | –
42 | ClC1=C(Cl)[C@]2(Cl)[C@@H]3[C@@H](Cl)[C@H]4O[C@H]4[C@@H]3C1(Cl)C2(Cl)Cl | inactive | –
43 | C=CC(=O)NCNC(=O)C=C | inactive | –
44 | CCCCCCCCCc1ccc(O)cc1 | – | 14.1 µM (active)
45 | N#Cc1ccc(N(CC(N)=O)CC(F)(F)F)cc1C(F)(F)F | inactive | –
46 | CCC(C)(c1ccc(O)cc1)c1ccc(O)cc1 | – | 30.1 µM (active)
47 | O=C(N[C@H]1CN2CCC1CC2)c1cc2ccoc2cn1 | inactive | –
48 | ClC1=C(Cl)[C@]2(Cl)[C@@H]3[C@@H]4C[C@@H]([C@H]5O[C@@H]45)[C@@H]3[C@@]1(Cl)C2(Cl)Cl | inactive | –
49 | O=C(NC(=O)c1cc(F)c(F)cc1Cl)Nc1cc(F)ccc1N1CCC(C(=O)O)CC1 | inactive | –

Row | Compound | outcome | AC50
50 | O=S(=O)(O)C(F)(F)C(F)(F)C(F)(F)C(F)(F)C(F)(F)C(F)(F)F | inactive | –
51 | C1CC2OC2CC1C1CO1 (stereo not given) | inactive | –
52 | ClC1=C(Cl)[C@]2(Cl)[C@@H]3[C@H]4C[C@H]([C@@H]5O[C@H]45)[C@@H]3[C@@]1(Cl)C2(Cl)Cl | inactive | –
53 | C[C@]12CCC(=O)C=C1CC[C@@H]1[C@@H]2CC[C@]2(C)C(=O)CC[C@@H]12 | inactive | –
54 | CCC(C)c1cc([N+](=O)[O-])cc([N+](=O)[O-])c1O (stereo not given) | inactive | –
55 | Clc1ccc(C(Cl)(Cl)Cl)cc1 | inactive | –
56 | Oc1ccc(Cl)cc1Cl | inactive | –
57 | C[C@]12CCC(=O)C=C1CC[C@@H]1[C@@H]2CC[C@@]2(C)[C@H]1CC[C@]2(C)O | inactive | –
58 | CC(C)C(=O)OCC(C)(C)C(OC(=O)C(C)C)C(C)C (stereo not given) | inactive | –
59 | O=NN(c1ccccc1)c1ccccc1 | inactive | –
60 | Oc1ccc(C(c2ccc(O)cc2)(C(F)(F)F)C(F)(F)F)cc1 | – | 16.6 µM (active)
61 | CCCCCCOC(=O)c1ccccc1C(=O)OCCCCCC | inactive | –
62 | Sc1ccccc1 | inactive | –
63 | Clc1ccc(C(c2ccccc2Cl)C(Cl)(Cl)Cl)cc1 (stereo not given) | – | 7.73 µM (active)
64 | c1cc2ccc3cccc4ccc(c1)c2c34 | inactive | –
65 | CCCN(CCC)N=O | inactive | –
